From PubChem BioAssay
This is one part of a sample in which hits are shown more often than they occur.
Cycloheximide cs: Cycloheximide Counterscreen for Small Molecule Inhibitors of Shiga Toxin. cell reporter, cycloheximide protein synthesis inhibition counterscreen. max response, %. actives 12% (n = 300,000). AID 2314, 2010; in the data active = max response mostly above about 13%, no sharp cut-off; inactive = mostly below about 14%; also: read at 38.3 µM for the half of the compounds with a filed dose; 0% is about no effect
AmpC no deterg: qHTS Inhibitors of AmpC Beta-Lactamase (assay without detergent). P00811. AmpC nitrocefin hydrolysis, absorbance 480 nm, 0.0001% Triton. Potency, µM (doses to about 57.1 µM), inactives show at the highest dose activity change, negative = inhibition, hits mostly inhibitors. actives 0.52% (n = 330,000);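 also: potency is read from the fitted curve at half-maximal effect; plate controls were no compound for no effect and no enzyme for full effect; nearly all actives have a fitted effect of over 20% in size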
Target sequence (P00811 whole entry, looked up): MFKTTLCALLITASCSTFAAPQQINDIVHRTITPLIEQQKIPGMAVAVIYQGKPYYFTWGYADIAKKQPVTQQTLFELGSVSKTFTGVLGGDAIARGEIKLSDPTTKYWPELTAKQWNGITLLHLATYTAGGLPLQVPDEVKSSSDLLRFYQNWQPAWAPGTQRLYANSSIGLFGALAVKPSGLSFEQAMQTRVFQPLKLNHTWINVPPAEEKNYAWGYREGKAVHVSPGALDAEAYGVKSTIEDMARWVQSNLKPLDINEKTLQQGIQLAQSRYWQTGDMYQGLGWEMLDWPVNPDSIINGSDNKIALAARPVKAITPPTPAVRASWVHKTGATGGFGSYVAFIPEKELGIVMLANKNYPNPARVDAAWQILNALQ
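AmpC (5.3 nM in the dispensed reagent) in 20 mM phosphate pH 7.0 with 0.01% (detergent screen) or 0.0001% Triton X-100 was preincubated with compounds for 15 min at room temperature. Nitrocefin was then added from an 800 uM solution, and hydrolysis was followed at 480 nm.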
NS1 inh: qHTS Assay for Inhibitors of Influenza NS1 Protein Function; Potency, µM (top dose mostly 46.1 µM), inactives show top-dose activity, positive = more growth; actives 0.4% (n = 270,000); calls by dose curve; also: potency is read from the fitted curve at half-maximal effect; actives are rising curves; nearly all actives have a fitted effect of over 50% in size
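Read-out: OD600 growth recovery of NS1-expressing budding yeast. Cells grown overnight at 30C in -URA glucose medium, washed, resuspended and diluted 1:100 in 2% galactose assay medium, pH 6.0. Same strain lacking NS1 served as positive control.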
AmpC inh detg: qHTS Inhibitors of AmpC Beta-Lactamase (assay with detergent). Potency, µM (top dose mostly 114 µM), for the others: at the top dose activity change, negative = inhibition, usual class: inhibitors. P00811. AID 485294, 2010. AmpC hydrolysis of nitrocefin, absorbance 480 nm, 0.01% Triton. actives 0.041% (n = 370,000);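 also: potency is read from the fitted curve at half-maximal effect; 0% = no-compound wells and -100% = no-enzyme wells; nearly all actives have a fitted effect of over 25% in size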
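20 mM phosphate pH 7.0 + 0.01% (detergent screen) or 0.0001% Triton X-100; 5.3 nM AmpC reagent; cpd preinc 15 min RT; nitrocefin (800 uM stock) to start; A480 q20 s × 4 min; Activity was normalised to no-enzyme and no-compound control wells.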
Shiga toxin inh: A qHTS for Small Molecule Inhibitors of Shiga Toxin; actives 9.2% (n = 290,000); inhibition, % at 38.7 µM; Vero cells, Shiga toxin protein synthesis inhibition reporter; in the data active = inhibition mostly above about 28%, no sharp cut-off; inactive = mostly below about 43%; also: 0% is about no effect
Active calls of the source: *; ? = inconclusive; nt = not tested or not shown; + = active, no number. Unless noted, calls follow the shape of the dose curve; as a rule, active = well fitted curve in the direction sought with a large enough effect; inconclusive = small, poorly fitted or top-dose-only effect, or another doubt; inactive = no such curve, though single readings can be large; an effect the other way counts as inactive or inconclusive.

SMILES | Cycloheximide cs | AmpC no deterg | NS1 inh | AmpC inh detg | Shiga toxin inh
O=C(Nc1ccc(C(=O)N2CCCCC2)cc1)C1=CSCCO1 | 28* | -4% | -5% | 0% | 84*
Cc1ccc(NC(=O)CSc2nnc(-c3ccc([N+](=O)[O-])cc3)o2)c(C)c1 | nt | nt | nt | 19% | nt
Cc1ccccc1Nc1nc(N)nc(COC(=O)C2CCCCC2)n1 | 71* | -4% | -17% | -2% | 70*
Cc1ccc(NC(=O)c2onc(C)c2Cl)cc1 | 30* | -13% | -15% | ? | 62*
CC(C)(C)OC(=O)N/N=C\c1ccc[nH]1 | 41* | -17% | nt | 4% | 58*
COc1ccc(NC(=O)COC(C)=O)cc1OC | -2 | -19% | 2% | -1% | -7
COc1ccc(-c2nc3c(Br)c(N)c(Br)cc3o2)cc1 | 9 | 1% | 4% | 3% | 19
CCOc1ccc(-c2nnc(N(CC)C(=O)C3CCC3)s2)cc1 | 28* | 141% | -42% | ? | 53*
O=C(Nc1c(Cl)cccc1Cl)c1cc(-c2ccc3c(c2)OCO3)on1 | nt | nt | nt | 15% | nt
CC(C)Sc1nnc(-c2c[nH]c3ccccc23)n1C | 50* | -6% | -51% | 1% | 121*
O=C(c1ccccc1)N1CCC(CC2CC(c3cccc(Br)c3)=NO2)(C(=O)NCC2CCCCC2)CC1 (stereo unspecified) | 3 | 53% | ? | -7% | 3
O=C(/C=C/c1ccc([N+](=O)[O-])cc1)NNC(=O)C1CC1 | 5 | -9% | nt | 1% | -13
NC(=O)CC1C(=O)N(c2ccccc2)C(=S)N1NC(=O)c1ccc(Br)cc1 (stereo unspecified) | 29* | -19% | 5% | -14% | 55*
Nn1c(COc2ccccc2)nc2ccccc2c1=O | 48* | -14% | -8% | -4% | 57*
CNC(=O)Nc1ccc(Cl)cc1 | 21* | -15% | -22% | -10% | 18
Cc1nn(C)c2c1c(C(F)(F)F)cc(=O)n2C(C)C(=O)NCc1ccccc1 (stereo unspecified) | nt | nt | nt | 23% | nt
Cc1cccc(N/N=C/c2ccccc2O)c1 | 101* | -6% | 18% | ? | 98*
O=C(N/N=C/c1cc2c(c([N+](=O)[O-])c1)OCO2)c1ccncc1 | -2 | -30% | -1% | -7% | nt
CN(C)C(=O)NC(NC(=S)Nc1ccccc1)C(Cl)(Cl)Cl (stereo unspecified) | 20 | -29% | nt | 1% | 1
C=CCN(Cc1ccc(Cl)s1)C(=O)c1cc(S(=O)(=O)N2CCOCC2)ccc1F | nt | 143% | nt | -8% | nt
CC(NC(=O)c1ccccc1NS(=O)(=O)c1ccc(CCC(=O)O)cc1)c1ccccc1 (stereo unspecified) | -3 | -19% | 22% | ? | -3
COc1cccc(C2=NO[C@@H]3C(=O)N(c4ccc5c(c4)OCCO5)C(=O)[C@H]23)c1OC | 66* | -7% | -45% | -15% | 109*
COc1ccc(NC(=O)c2ccco2)cc1N | 65* | 0% | 6% | -11% | 66*
Cc1ccc(NC(=O)N2CCC(=O)N2)cc1 | 37* | -19% | 2% | -12% | 77*
CC1=CC(=C2C(=O)c3ccccc3C2=O)C=C(C)O1 | 11* | 89% | -4% | -1% | 18
SMILES | Cycloheximide cs | AmpC no deterg | NS1 inh | AmpC inh detg | Shiga toxin inh
Nc1nnc(SCc2ccc(F)cc2)s1 | 11 | nt | 1% | 1% | 16
Nc1c(C(=O)Nc2ccccc2)nnn1Cc1ccc(F)cc1Cl | nt | nt | nt | 18% | nt
CC(C)c1ccc(N(C(=O)c2csnn2)C(C(=O)NC2CCCC2)c2ccncc2)cc1 (stereo unspecified) | 30* | 24% | -22% | 0% | 66*
CN(CC(=O)Nc1ccccc1C(F)(F)F)Cc1c(O)ccc2ccccc12 | 0 | -34% | 2% | -14% | -6
O=C1CCCN1CCCN=c1c([N+](=O)[O-])nn(-c2ccc(Cl)cc2)n1O | 13 | -14% | -7% | -1% | 29
Cc1ccc(CNS(=O)(=O)c2c(C(=O)N3CCC(C)CC3)c(C)n(C)c2C)cc1 | nt | nt | nt | -3% | nt
Cc1nc(C(=O)N/N=C/c2[nH]ncc2Br)cs1 | 35* | -13% | -1% | -7% | 45
O=C(CCCSc1nc2ccccc2s1)NCc1ccco1 | 16* | -20% | -55% | ? | 81
Cc1cc(C)cc(C(=O)OCC(=O)NC(=O)NC2CCCC2)c1 | nt | -17% | nt | -3% | nt
O=C(Nc1ccc(F)cc1F)c1ccc2c(c1)OCCO2 | 29* | -22% | 1% | ? | 83*
